High-throughput results as filed in PubChem BioAssay.
Most compounds without a hit are left out; they make up all but 3.4% or so of the library.
Ecoli rRNA inh – inhibitors of bacterial rRNA selective over humanized ribosomes; GFP signal change (wild-type ribosome), % (no concentration beside the values); E. coli WT GFP vs humanized-ribosome RFP mutants, fluorescence, 24 h; stronger effect = lower value; DMSO median 0, no signal -100; actives 1.6% (n = 350,000); AID 720706;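 active = significant combined selectivity score with lowered wild-type GFP, culture density cut under 30%, mutant RFP and density less affected; inactive = any of these conditions unmet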
SIRT5 block – blocks human SIRT5 desuccinylation of peptide; Q9NXA8; Purified SirT5, succinyl-peptide AMC, trypsin-coupled fluorescence; inhibition, % at 15 µM; actives 1.1% (n = 330,000); in the data active = inhibition above about 15%; inconclusive = no clear call, values can overlap the other calls
Target sequence (Q9NXA8 whole entry, looked up): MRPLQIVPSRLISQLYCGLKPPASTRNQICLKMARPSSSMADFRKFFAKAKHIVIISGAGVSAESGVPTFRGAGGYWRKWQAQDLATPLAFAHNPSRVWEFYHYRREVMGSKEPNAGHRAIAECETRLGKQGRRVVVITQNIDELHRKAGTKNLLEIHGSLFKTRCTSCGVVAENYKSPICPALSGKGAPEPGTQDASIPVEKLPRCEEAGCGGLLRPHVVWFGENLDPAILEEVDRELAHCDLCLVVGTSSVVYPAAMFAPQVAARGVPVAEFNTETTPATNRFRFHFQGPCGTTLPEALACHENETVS
LGR2 antag – inhibitors of bursicon-induced Drosophila LGR2 receptor cAMP signaling; actives 0.35% (n = 380,000); inhibition, % at 9.99 µM; HEK293 LGR2, CRE-luciferase, bursicon-stimulated, 4 h; AID 720647;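 active = drop in luminescence signal, shown as inhibition above about 50% in the replicate tests, limit read from the data, passing the limit was not always enough; inconclusive = probably only some replicates passing the limit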;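 note: agonist challenge used bursicon conditioned medium at about half maximal strength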
PGC1a acetyl inh – modulators of PGC1a acetylation | U2OS PGC1a acetylation, AlphaScreen anti-acetyl-lysine; with virally co-expressed GCN5 acetyltransferase | inhibition, % at 15.6 µM | actives 0.17% (n = 350,000);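 active = every replicate shows inhibition of at least 40%; inconclusive = mean inhibition at least 40% but some replicate below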;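 note: 0% = neutral control wells and 100% = positive control wells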
PAX8 reporter – inhibitors of PAX8 transcriptional activity in RMG-I cells. AID 652154. inhibition, % at 12.6 µM. actives 1.2% (n = 360,000). RMG-I TPO-luciferase reporter, SteadyGlo, 24 h;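 active = mean replicate inhibition at least 60% with every replicate also reaching 60%; inconclusive = only one of the two criteria is met; inactive = mean below 60% and not all replicates reaching 60%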;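 note: luciferase light reporting Pax8 driven TPO promoter activity; plate controls were median of neutral control wells for no effect and mitoxantrone controls for full effect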
EWS-Fli inh – inhibitors of EWS/Fli oncoprotein transcriptional activity; A673 NR0B1-luciferase reporter, viability-normalised; inhibition, % at 12.6 µM; actives 0.67% (n = 350,000);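 active = mean inhibition of at least 50% after viability correction, with every replicate also passing that limit; inconclusive = mean reaches 50% but only one of two replicates passes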;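 note: firefly luciferase signal divided by Alamar Blue viability fluorescence both relative to DMSO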
The depositor's hits bear a star; ? = inconclusive; . = no result shown.

SMILES	Ecoli rRNA inh	SIRT5 block	LGR2 antag	PGC1a acetyl inh	PAX8 reporter	EWS-Fli inh
C[C@H](CO)N1C[C@H](C)[C@@H](CN(C)CC2CCCCC2)OCCCC[C@H](C)Oc2ccc(NC(=O)Nc3cccc4ccccc34)cc2C1=O	-7	-1	0	2	-14	7
CN1C(=O)c2cc(NS(=O)(=O)c3ccc(F)cc3)ccc2OC[C@@H]2O[C@@H](CC(=O)NCC(F)(F)F)CC[C@@H]21	-2	5	-11	0	1	1
Cc1ccc(/C=N/NC(=O)c2ccccn2)o1	10	5	-35	2	120*	-49
Cc1cc(C)c(C(=O)/C=C/C=C/c2ccccc2)c(=O)[nH]1	.	.	0	.	-13	.
Cc1nc(S/C(=C\c2ccc(-c3ccc(C(=O)O)c(Cl)c3)o2)C(=O)O)n[nH]1	3	28*	3	6	-3	-1
O=C(C[C@@H]1CC[C@H]2[C@@H](COC[C@@H](O)CN2Cc2ccncc2)O1)NCc1ccncc1	-1	19*	-14	4	-6	2
C[C@@H]1CN([C@@H](C)CO)C(=O)c2cccc(NC(=O)Nc3ccc(C(F)(F)F)cc3)c2O[C@@H]1CN(C)S(=O)(=O)c1ccc(Cl)cc1	1	6	14	2	.	-5
CCC(=O)NC(c1ccco1)c1cc(Cl)c2cccnc2c1O (stereo not drawn)	-34	-4	-13	-8	85*	19
O=C(Nc1cc(Cl)ccn1)C1(c2ccccc2)CC1(Cl)Cl (stereo not drawn)	-42*	-2	.	1	9	0
CC(C)c1ccc(N2C(=O)CSC23C(=O)N2CCCc4cccc3c42)cc1 (stereo not drawn)	5	18*	12	9	.	10
C[C@@H]1CN([C@@H](C)CO)C(=O)Cc2cc(NC(=O)c3ccncc3)ccc2O[C@@H]1CN(C)Cc1ccc(-c2ccccc2)cc1	-15	4	2	-10	102*	-16
C[C@@H]1CN([C@@H](C)CO)C(=O)c2cc(NC(=O)C3CCCCC3)ccc2O[C@@H](C)CCCCO[C@H]1CN(C)S(C)(=O)=O	-3	.	1	-4	0	0
Cc1cccc(C)c1Nc1ncnc2ccccc12	-34*	-4	8	-1	-8	9
Cc1ccc(CNC(=O)c2ccc(N(C)S(=O)(=O)c3ccccc3)cc2)cc1	-33*	-4	-8	-6	9	6
Cc1ccc(S(=O)(=O)N(C)C[C@H]2OCCCC[C@H](C)Oc3ccc(NS(=O)(=O)c4ccc(Cl)cc4)cc3C(=O)N([C@H](C)CO)C[C@@H]2C)cc1	-1	24*	11	5	81*	10
C=CCNC(=O)[C@H]1[C@@H]2C(=O)O[C@@H](c3ccccc3)[C@@H](c3ccccc3)N2[C@@H](c2ccc(OCCO)cc2)[C@]12C(=O)N(C(=O)OCCOC)c1ccc(C#Cc3ccc(OC)cc3)cc12	.	-1	.	7	27	-9
C/C=C/CN(C(=O)C#Cc1ccccc1)[C@H](CO[Si](C)(C)C(C)(C)C)c1ccccc1	.	0	.	1	18	11
Cc1nn(-c2nc3ccccc3[nH]2)c(=O)c2ccccc12	26	-3	103*	-9	105*	88*
CC(C)C#Cc1cnc2c(c1)C(=O)N([C@@H](C)CO)C[C@H](C)[C@@H](CN(C)C(=O)Cc1ccccn1)O2	0	17*	-5	2	2	-3
C[C@@H]1CN(C)C(=O)c2cc(N(C)C)ccc2O[C@H]1CN(C)C	1	.	.	.	.	.
C[C@H]1CCCCO[C@H](CN(C)C(=O)Nc2cccc3ccccc23)[C@@H](C)CN([C@@H](C)CO)C(=O)c2cc(NS(=O)(=O)c3ccc(F)cc3)ccc2O1	0	17*	16	-4	87*	24
CC(C)[C@H]1CC=CC[C@@H](C)Oc2ccccc2C(=O)N(C)[C@H](C)C(=O)N1 (mixture of isomers)	-4	.	.	.	.	.
CCCC(=O)Nc1ccc2c(c1)C(=O)N(C)C[C@H](OC)[C@H](C)CN(C(=O)C1CCCC1)[C@@H](C)CO2	0	-2	11	7	-3	-2
COc1ccc(-c2sc3cc(OC)ccc3c2-c2ccc(OCCN3CCOCC3)cc2)cc1	-4	-5	4	-6	4	12
CC(=O)c1c(C)[nH]c(C(=O)OCC(=O)N2CCc3ccccc3C2)c1C	-22*	-11	-14	-2	24	6
SMILES	Ecoli rRNA inh	SIRT5 block	LGR2 antag	PGC1a acetyl inh	PAX8 reporter	EWS-Fli inh
C=CCC[C@H](Cc1ccc(F)cc1)C(=O)OC[C@@H](Cc1c[nH]c2ccccc12)NC(=O)[C@@H](CC=C)CC(=O)N[C@@H](CO)Cc1ccccc1	5	4	.	-9	78*	-2
Cc1c(NC(=O)COC(=O)c2c3c(nc4ccccc24)CCCC3)c(=O)n(-c2ccccc2)n1C	10	0	-3	.	-4	9
COc1ccc(NC(=O)N[C@H]2C=C[C@H](CC(=O)NC3CCC3)O[C@H]2CO)cc1	-2	-2	23	-9	-2	2
CCCNC(=O)N1CCC2(CC1)CN(C(=O)NC(C)C)[C@H](CO)c1c2c2ccc(OC)cc2n1C	-2	-7	-1	9	8	-6
COc1ccc(Nc2nnc(-c3ccc(C(=O)NCCO)cc3)c3ccccc23)cc1	-19	2	21	-51	-6	-14
CC(C)CC#Cc1ccc([C@@H]2[C@H]3CN(C(=O)Nc4ccccc4)CCCCN3[C@H]2CO)cc1	-22	16*	9	-26	74*	4
CCS(=O)(=O)N1CC(=O)N2[C@H](CO)[C@@H](c3ccc(C#Cc4ccc(F)cc4)cc3)[C@@H]2C1	-59	.	.	.	.	.
COc1cc(-c2noc(C)c2-c2ccc(N(C)C)nc2)cc(OC)c1OC	-16	.	-2	.	74*	61*
Cc1ccccc1-c1ccc([C@@H]2[C@H](CO)N3CCCCN(C(=O)Nc4ccccc4)C[C@@H]23)cc1	-60	2	1	-15	-9	10
COc1cc2c(cc1OC)C(=S)NC1(CCCC1)C2	-6	38*	-44	1	3	9
CC(=O)Oc1ccc(N2C(=O)c3cccc4c([N+](=O)[O-])ccc(c34)C2=O)cc1	94	-2	-2	22	44	66*
Cc1c(Cl)cccc1NS(=O)(=O)c1ccc2c(c1)C1C=CCC1C(c1ccc(C(=O)O)cc1)N2 (stereo not drawn)	.	.	.	107*	.	.
C[C@@H]1CN([C@H](C)CO)C(=O)c2cc(NC(=O)CCC(F)(F)F)ccc2O[C@@H](C)CCCCO[C@@H]1CN(C)C(=O)Cc1ccccc1	-1	.	-7	.	-1	-1
C[C@@H]1CN([C@@H](C)CO)C(=O)c2cc(NC(=O)CCCN(C)C)ccc2O[C@@H](C)CCCCO[C@@H]1CN(C)Cc1ccc(C(F)(F)F)cc1	4	3	-2	110*	.	-2
CC(=O)c1ccc2c(c1)C1C=CCC1C(c1ccc(S(=O)(=O)N3CCOCC3)cc1)N2 (stereo not drawn)	.	.	4	.	1	.
N#Cc1cnn(-c2ccc([N+](=O)[O-])cc2[N+](=O)[O-])c1N	-7.5*	.	-6	8	20	0
COc1cccc(-c2cnc3c(c2)C(=O)N([C@H](C)CO)C[C@@H](C)[C@H](CN(C)Cc2ccncc2)O3)c1	1	-4	-15	14	.	0
O=C(CSc1nnc(NC(=O)c2ccc3c(c2)OCO3)s1)NCc1ccco1	16	-3	60*	2	-1	27
COc1ccc(-c2noc(CSc3nnc(Cc4ccccc4)n3-c3cccc(C)c3)n2)cc1OC	-26*	0	10	-18	.	20
C[C@@H]1CN([C@H](C)CO)C(=O)c2cc(NC(=O)Nc3ccc(F)cc3)ccc2O[C@@H]1CN(C)Cc1ccc(-c2ccccc2)cc1	-2	11	5	-6	.	64*
